PubChem BioAssay AID1117267 (The Scripps Research Institute Molecular Screening Center, 2014)
Hit rate of the full screen: of about 92,000 compounds, about 1,200 (1.3%) were called active. This is one part of a sample in which actives are shown more often than they occur.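 How the source made its calls: active means activation above the mean of all tested compounds plus 3 SD (cut at about 9.5% in these data); inactive means the rest.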

Assay: compounds raising TTR promoter-driven luciferase – cell-based, luminescence, SH-SY5Y, TTR promoter Gaussia luciferase, primary screen (AID 1117267);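 further: cells exposed to compounds for one day before reading; 0% = median of all test compound wells on the plate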
Conditions: at 16.7 µM, hits give high values, 100% = recombinant luciferase protein wells
With CC1=C(C(=O)N2CCOCC2)CC(CC(=O)NCc2cccc3ccccc23)C(=O)N1CCC1=CCCCC1 (stereo not drawn) the activation was 3.82% (inactive). With CCOc1c(OC)cccc1C(=O)NCC1(c2ccccc2)CCCC1 the activation was -2% (inactive). With CCN(C(=O)COC(=O)c1ccccc1O)c1cccc2ccccc12 the activation was -1.17% (inactive). For Cc1ccc(SCC(=O)c2sc(-c3ccccc3)nc2C)cc1, the activation was 4.57% (inactive). With O=C(CN1C(=O)COc2ccccc21)Nc1ccc(F)cc1 the activation was 2.98% (inactive). In the case of O=C(CCC(=O)c1cccs1)NCc1ccccc1, the activation is reported as 9.7% (active). With N#CCc1c[nH]c2ccc([N+](=O)[O-])cc12 the activation was 1.86% (inactive). In the case of O=c1[nH]cccc1-c1nc2ccccc2n1Cc1ccc(Cl)cc1, the activation is reported as 1.33% (inactive). For O=C(C1=C(O)C(=O)N(CCOCCO)C1c1ccccn1)c1cccs1 (stereo not drawn), the activation was -0.44% (inactive). With CC(=O)Oc1ccccc1C1=NN(C(C)=O)C(c2ccccc2)C1 (stereo not drawn) the activation was 1.26% (inactive). With O=C1CC(Sc2ncn[nH]2)C(=O)N1c1ccccc1 (stereo not drawn) the activation was -1.83% (inactive). For CCC(C)[C@H]1COCCS(=O)(=O)N1Cc1ccc(C)cc1 (stereo partly drawn), the activation was 1.12% (inactive). In the case of O=C1NC(=Nc2ccc(Cl)cc2)SC1Cc1cccc(Cl)c1Cl (stereo not drawn), the activation is reported as -2.63% (inactive). With Cc1nc(N2CCOCC2)sc1C(=O)NN the activation was -0.39% (inactive). In the case of COc1cccc(-c2cnc(C(O)c3ccccc3OC)[nH]2)c1 (stereo not drawn), the activation is reported as 9.73% (active). With C(#CCN1CCOCC1)CCCN1CCOCC1 the activation was 0.16% (inactive). In the case of COc1cc(NS(=O)(=O)c2ccc(NC(=O)c3ccc([N+](=O)[O-])cc3)cc2)ncn1, the activation is reported as -0.02% (inactive). For O=S(=O)(NCc1ccccc1Br)c1ccccc1Br, the activation was 14% (active). With COc1ccc(CCNC(=O)COc2ccc3c(c2)OCO3)cc1 the activation was -1.39% (inactive). With O=C(N=C1SC2CS(=O)(=O)CC2N1Cc1ccccc1)c1ccccc1 (stereo not drawn) the activation was 1.31% (inactive). For COc1ccc(N2c3ccccc3CN(Cc3ccccc3)[C@@H](C)[C@H]2Cc2ccc(-c3ccccc3)cc2)cc1, the activation was -1.66% (inactive). With O=C(c1cccc(S(=O)(=O)N2CCCCCC2)c1)N1CCN(Cc2ccccc2)CC1 the activation was -0.07% (inactive). For Cc1cc(C)c2nc3nc(C)cc(C)c3c(N)c2c1, the activation was 13.6% (active). In the case of O=C1CN(C(=O)COc2c(Cl)cccc2Cl)c2ccccc2N1, the activation is reported as -1.21% (inactive). For Cn1cc(CN2CCCC(CO)C2)c(-c2ccc(Oc3ccccc3)cc2)n1 (stereo not drawn), the activation was 11.1% (active). With O=C(c1ccc(Cl)c(Cl)c1)N1CCCC1 the activation was 4.23% (inactive). With COc1ccccc1CNC(=O)C1CCN(S(=O)(=O)c2ccc3c(c2)OCCO3)CC1 the activation was 0% (inactive). With O=C(CCc1nnc(CCCCc2ccccc2)o1)NC(c1cccnc1)C(F)(F)F (stereo not drawn) the activation was -0.47% (inactive). In the case of CC(C(=O)N(C)CC(=O)Nc1ccccc1C(F)(F)F)N1C(=O)c2ccccc2C1=O (stereo not drawn), the activation is reported as 2.02% (inactive). In the case of Cc1cccc(C(=O)OC(C)CN2CCCC2)c1 (stereo not drawn), the activation is reported as 2.07% (inactive). In the case of Cc1cc(C)n2ncc(C(=O)Nc3ccc4c(c3)OCCO4)c2n1, the activation is reported as 2.76% (inactive). For COc1ccc(-c2ccc(Nc3ccc(S(=O)(=O)N4CCCC4)cc3)nn2)cc1OC, the activation was -5.27% (inactive). For COc1cc(C(=O)NNC(=O)CN2C(=O)NC3(CCCC3)C2=O)cc(OC)c1OC, the activation was -1.23% (inactive). In the case of CN(CCc1ccccc1)C(=O)c1cccc(NC(=O)Cc2cccc(NC(=O)C3CCCN(C(=O)CCc4ccccc4)C3)c2)c1 (stereo not drawn), the activation is reported as -4.56% (inactive). In the case of C/C(=C\C(=O)c1ccccc1)Nc1cccc(O)c1, the activation is reported as -1.23% (inactive). With Cn1c(=O)c2c(ncn2CC(=O)N2CCN(c3ccccc3)CC2)n(C)c1=O the activation was 3.74% (inactive). For C#CCOCCOCCOCCNc1nc(N2CCOCC2)nc(N2CCN(C(=O)[C@H](Cc3ccc(O)cc3)n3cc(CCO)nn3)CC2)n1, the activation was -0.17% (inactive). With C[C@H](NC(=O)C1CCN(S(=O)(=O)c2ccccc2)CC1)C(=O)NCc1ccccc1 the activation was 10.2% (active). For COc1ccccc1C(=O)NC(=S)Nc1ccccc1N1CCCCC1, the activation was 1.44% (inactive). With COC(=O)[C@]12C[C@H](CC(=O)NCc3cccs3)C(=O)N(CCc3ccc(OC)c(OC)c3)C1=C[C@H](C(C)C)O[C@@H]2C1CC1 the activation was -0.36% (inactive). For Cn1cc(CN2CCC(C(O)CCc3ccccc3)CC2)c(-c2ccccc2F)n1 (stereo not drawn), the activation was -1.93% (inactive). For CCN(C(=O)CN1C(=O)/C(=C/c2ccc(F)cc2)SC1=S)C1CCS(=O)(=O)C1 (stereo not drawn), the activation was 1.08% (inactive). For Brc1ccc(/C=N/N2CCN(C3c4ccccc4-c4ccccc43)CC2)s1, the activation was 19.4% (active). With O=C(CS(=O)(=O)c1ccccc1)Nc1ccc(S(=O)(=O)Nc2ccccn2)cc1 the activation was 11.2% (active). In the case of COc1cc(/C=N/N2CCN(c3ccccc3)CC2)ccc1OC(C)=O, the activation is reported as 1.16% (inactive). In the case of COc1ccc(C2c3ccc(O)cc3Oc3ncn(CCCO)c(=N)c32)cc1OC (stereo not drawn), the activation is reported as 9.86% (active). In the case of CC(=O)C[C@@H]1OC[C@H](C)N1S(=O)(=O)c1ccc(C)cc1, the activation is reported as 1.64% (inactive). In the case of CCC(C)C(=O)Nc1cc([N+](=O)[O-])ccc1Cl (stereo not drawn), the activation is reported as 0.38% (inactive). In the case of COC(=O)c1cnn2c(C(F)(F)F)cc(-c3ccco3)nc12, the activation is reported as 10.2% (active). For CCCCCc1ccc(-c2ccc(OCC)cc2)nc1, the activation was 1.61% (inactive). For CC(C)(C)OC(=O)N/N=C/c1cn(-c2ccccc2)nc1-c1cccnc1, the activation was -1.28% (inactive). For CCOc1ccc(C(=O)NCC(=O)N2CCN(c3ccc(C(F)(F)F)cn3)CC2)cc1, the activation was 0.73% (inactive). In the case of Cc1cc(C)c(C#N)c(SCc2ccccc2C(=O)O)n1, the activation is reported as 5.37% (inactive). For CCc1nn(CCCC(=O)Nc2ccc(C)c(C)c2)c(=O)c2cc3occc3n12, the activation was -0.44% (inactive). In the case of Cc1ccc(NC(=O)CN(C)C(=O)COC(=O)c2nccnc2N)cc1, the activation is reported as -0.56% (inactive). For Cc1ccc(NC(=O)CC(=O)Nc2ccc(C)cc2)cc1, the activation was 5.18% (inactive). For COc1cc(NS(=O)(=O)c2ccc(NC(=O)CN3C(=O)c4ccccc4C3=O)cc2)ncn1, the activation was 0.85% (inactive). With COc1ccc(N(C)C(=O)C2CCN(S(=O)(=O)c3cccc4nsnc34)CC2)cc1 the activation was -0.63% (inactive). With Cc1cn(C2CC(O)C(CO)O2)c(=O)n(CCCc2ccccc2)c1=O (stereo not drawn) the activation was 1.94% (inactive). With Cc1cccc(C)c1NC(=O)CN1CCN(c2ccc(F)cc2)CC1 the activation was 1.02% (inactive). In the case of Cc1noc(C)c1S(=O)(=O)NCCc1ccc(S(N)(=O)=O)cc1, the activation is reported as 13.7% (active). With Clc1ccc(Nc2ncnc3c2nnn3Cc2ccccc2)cc1 the activation was -0.95% (inactive). With O=c1c2c3c(sc2n(CCN2CCCC2)c(=O)n1Cc1ccccc1)CCCCC3 the activation was 1.57% (inactive). With COCCn1c(SCC(=O)N2CCCCCC2)nc2c(c1=O)SCC2 the activation was 0.25% (inactive). For CCOC(=O)C1=C(O)CSC1=Nc1cccc(Cl)c1, the activation was -2.26% (inactive). With O=C(CSc1nc2cccc(F)c2c(=O)n1-c1ccccc1)Nc1ccc2c(c1)CCC2 the activation was -1.17% (inactive). With CCOC(=O)c1c(NC(=S)Nc2ccccc2C)sc2c1CCC2 the activation was 1.24% (inactive). In the case of Cc1ccc(NC(=O)CN(C)Cc2ccc(F)cc2)c([N+](=O)[O-])c1, the activation is reported as 2.25% (inactive). In the case of CCC(=O)c1c(CC)c2n3c1=CC[C@H]3CC(Br)C=2 (stereo partly drawn), the activation is reported as -0.76% (inactive). For CCC(O)C1CCN(Cc2cn(-c3ccc(OC)cc3)nc2-c2cccc(F)c2)CC1 (stereo not drawn), the activation was 2.63% (inactive). In the case of COc1ccc(NS(=O)(=O)c2ccc(C(=O)Nc3c(C)n(C)n(-c4ccccc4)c3=O)cc2)cc1, the activation is reported as -1.99% (inactive). For CSc1sc(C(=O)NNC(=O)c2ccc(Cl)cc2)c2c1C=CCC2, the activation was -0.42% (inactive). With Cn1c2ccccc2c(=O)c2c(=O)n(Cc3ccco3)c(COc3ccccc3)nc21 the activation was -1.02% (inactive). With Cc1c(NC(=O)C(=O)N/N=C/c2cccs2)c(=O)n(-c2ccccc2)n1C the activation was -1.22% (inactive). With O=C(CN1CCOCC1)Nc1c(Cl)cc(Cl)cc1Cl the activation was -1.15% (inactive). With CCC(C(=O)NCc1ccccc1)n1c(Cc2cc(F)cc(F)c2)nc2ccccc21 (stereo not drawn) the activation was -1.34% (inactive). With c1ccc(-c2c[nH]c(-c3ccccc3)c2)cc1 the activation was -1.9% (inactive). With CN(C)CCNC(=O)Cc1ccc([N+](=O)[O-])cc1 the activation was 0.61% (inactive). For Cc1ccc2c(c1)N(CC(=O)N1CCCc3ccccc31)C(=O)C(C)O2 (stereo not drawn), the activation was -0.78% (inactive). For C=C1C(C(C)C)N(C)C2=NC(c3ccccc3)CC(=O)N12 (stereo not drawn), the activation was 11.5% (active). With CCOC(=O)c1c(NC(=O)c2ccc(Br)o2)sc2c1CCCC2 the activation was 12.3% (active). In the case of O=C1CCN(Cc2ccc([N+](=O)[O-])cc2)CCN1[C@H](CO)Cc1ccccc1, the activation is reported as -6.98% (inactive). With O=C1CC(N2CCN(c3ccc(F)cc3)CC2)C(=O)N1c1ccccc1 (stereo not drawn) the activation was 0.86% (inactive). With O=C1CN(C(=O)COC(=O)C2CC(=O)N(Cc3ccco3)C2)c2ccccc2N1 (stereo not drawn) the activation was 12.4% (active). With Cc1cccc(N2C(=O)CC(SC(N)=Nc3ccccc3)C2=O)c1 (stereo not drawn) the activation was 11.1% (active). For O=C(Nc1cccc(O)c1)c1ccc(C(=O)c2ccccc2)o1, the activation was 15.8% (active). In the case of OC(c1ccc(F)cc1)c1ncc(-c2cccc(C(F)(F)F)c2)[nH]1 (stereo not drawn), the activation is reported as 1.67% (inactive). With CCOc1ncccc1C(=O)N(C)CC(=O)Nc1ccc(F)cc1 the activation was 4.43% (inactive). For O=C(NNS(=O)(=O)c1ccccc1)c1cnn(-c2ccc(Cl)cc2)c1C(F)(F)F, the activation was -0.1% (inactive). In the case of COc1ccc(CNc2nccs2)cc1, the activation is reported as -0.05% (inactive). In the case of COc1ccc(-c2nn(-c3ccccc3)cc2/C=C\C(=O)N2CCOCC2)cc1[N+](=O)[O-], the activation is reported as -1.35% (inactive). For C/C(CC(=O)Nc1ccc(N(C)C)cc1)=N\NC(=O)c1ccccc1F, the activation was 15.4% (active). In the case of COc1ccccc1N1CCN(c2nc(C)cc(=O)[nH]2)CC1, the activation is reported as -0.14% (inactive). With O=C(CN1C(=O)CC(c2ccccc2)S(=O)(=O)c2ccccc21)NC1CCCC1 (stereo not drawn) the activation was 4.27% (inactive). With CC(C)NC(=O)c1ccc(Sc2ccccc2)c([N+](=O)[O-])c1 the activation was 14.4% (active). For O=C(COC(=O)c1cc(S(=O)(=O)N2CCCCC2)ccc1Cl)NCc1ccco1, the activation was 2.03% (inactive). For O=C(NC1CCCC1)C1c2ccccc2OCC(=O)N1CC(F)(F)F (stereo not drawn), the activation was -1.49% (inactive). For CCc1cc2c(NC(Cc3ccccc3)C(=O)O)ncnc2s1 (stereo not drawn), the activation was 0.89% (inactive). In the case of CCOc1ccccc1NC(=O)COc1ccc(S(=O)(=O)N2CCCC2)cc1, the activation is reported as 15.6% (active). In the case of CC(C)N(C(=O)[C@H]1C[C@H](CC(=O)NCCC2=CCCCC2)C(=O)N2CCc3c([nH]c4cc(CCC(=O)N(C)C)ccc34)[C@]12C)C(C)C, the activation is reported as -0.83% (inactive). In the case of CC1Cc2ccccc2N1S(=O)(=O)c1cccc(C(=O)OCC(=O)N2CCOCC2)c1 (stereo not drawn), the activation is reported as 2.01% (inactive). With C=C(C)CNC(=S)N/N=C/c1ccccc1OCC(=O)O the activation was 8.68% (inactive). With O=C(NNC(=O)c1ccc(-n2cncn2)c([N+](=O)[O-])c1)c1ccccc1 the activation was -1.38% (inactive).
